Screening results from PubChem.
Cycloheximide cs: Cycloheximide Counterscreen for Small Molecule Inhibitors of Shiga Toxin; cell reporter, cycloheximide protein synthesis inhibition counterscreen; 300,000 compounds, 12% hits; max response, %; in the data active = max response mostly above about 13%, no sharp cut-off; inactive = mostly below about 14%; also: read at 38.3 µM for the half of the compounds with a filed dose; 0% is about no effect
FMDV antiviral: High Throughput Screening for Foot and Mouth Disease Virus Antivirals; FMDV antiviral cell-based qHTS; Potency, µM (highest dose often 57.9 µM), without a hit: at the top dose activity change, negative = inhibition, actives largely listed as inhibitors; 410,000 compounds, 1.2% hits; calls by dose curve; tested in HEK293T cells; also: read-out not given here; potency is read from the fitted curve at half-maximal effect; % is scaled to controls: 0 for no effect and ±100 for the full control effect; nearly all actives have a fitted effect of over 45% in size
Sm TGR inh: qHTS Assay for the Inhibitors of Schistosoma Mansoni Peroxiredoxins; Schistosoma mansoni thioredoxin glutathione reductase (TGR), Q962Y6; purified TGR, DTNB reduction, TNB absorbance 405 nm; 360,000 compounds, 3% hits; Potency, µM (series often up to 114 µM), for inactives: top-dose activity change, negative = inhibition, hits mostly inhibitors; active = well fitted inhibition curve with a large enough effect; inconclusive = small, poorly fitted or top-dose-only effect; inactive = no such curve, though single readings can be large or run the other way; also: potency is read from the fitted curve at half-maximal effect; % is scaled to controls: 0 for no effect and ±100 for the full control effect; nearly all actives have a fitted effect of over 60% in size
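Kinetic colorimetric format: TGR-catalysed, NADPH-driven DTNB reduction monitored via TNB absorbance. Enzyme dispensed at 20 nM; compound exposure 15 min at room temperature before reaction start.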
Shiga toxin inh: A qHTS for Small Molecule Inhibitors of Shiga Toxin | Vero cells, Shiga toxin protein synthesis inhibition reporter | 290,000 compounds, 9.2% hits | AID 2315, 2010 | inhibition, % at 38.7 µM; in the data active = inhibition mostly above about 28%, no sharp cut-off; inactive = mostly below about 43%; also: 0% is about no effect
* hit, by the source's call; ? = inconclusive; / = no result given. Rows were chosen to be rich in hits. Some 12% of all compounds tested hit in one or more screens of this group.

SMILES	Cycloheximide cs	FMDV antiviral	Sm TGR inh	Shiga toxin inh
Cc1cccc(NC(=O)c2ccc(COc3ccccc3)o2)n1	16.3*	5.0%	-17.7%	39.7*
Cc1nc([N+](=O)[O-])c(Br)n1CC(=O)c1ccc(Br)cc1	0.8	12.6µM*	11.2µM*	-19.6
COc1ccc(OC)c(NC(=O)C2COc3ccccc3O2)c1 (stereo unspecified)	9.7	0.0%	0.4%	2.7
O=C(COC(=O)c1c[nH]c2ccccc12)NC1CCCC1	/	8.2%	-11.5%	/
NC(=O)c1cc2ccccc2o/c1=N\NC(=O)c1ccco1	4.2	-20.3%	-8.2%	14.3
O=C(Nc1ccc(F)cc1F)c1noc2c1CCC2	34.9*	61.3%	?	58.8*
S=C(c1ccc(-c2ccc(Br)cc2)o1)N1CCCCC1	8.3	72.3%	8.4%	73.9
CCOC(=O)c1[nH]c2cc(OC)c(OC)cc2c1N	2.0	-4.3%	-23.7%	0.1
CCC(=O)N1CCN(c2ccc(NC(=O)c3cc4ccccc4o3)cc2)CC1	15.6*	?	-6.9%	42.2
COc1cc(/C=C2\CC/C(=C\c3cc(OC)c(OC)c(OC)c3)C2=O)cc(OC)c1OC	-3.8	?	-15.9%	-1.2
c1ccc(-c2noc(-c3cccc4ccccc34)n2)cc1	54.4*	50.2%	5.0%	50.1*
CNCc1ccccc1Sc1ccc(O)c(O)c1	-1.5	-26.2%	22.4µM*	-2.4
CCS(=O)(=O)N1Cc2ccccc2CC1C(=O)Nc1ccc(F)c(F)c1F (stereo unspecified)	24.5*	49.9%	-18.3%	44.4
O=c1[nH]c(=O)n(-c2ccc(F)cc2)c2c1C(C(F)(F)F)(C(F)(F)F)N=C(c1ccc(F)cc1)N2	4.6	10µM*	-8.9%	-8.4
O=C1CC(c2cccc(O)c2)c2cc3c(cc2N1)OCO3 (stereo unspecified)	/	-9.6%	-1.5%	/
COc1ccc(-c2cc(C(F)(F)F)nc(N)n2)cc1	16.2	0.1%	1.6%	35.9
CCC(=O)Oc1ccc(C2Nc3ccccc3-c3nnc(SC)nc3O2)cc1 (stereo unspecified)	/	-23.1%	2.3%	/
CC(Sc1nnc(-c2ccccc2Br)o1)C(=O)N1CCOCC1 (stereo unspecified)	11.5	6.6%	5.0%	34.8
CCOc1ccc(NC(=O)c2cc3cc4ccc(OC)cc4nc3o2)cc1	-4.9	-7.7%	-18.9%	-3.3
CCN1C(=O)CC(c2ccco2)Sc2ccccc21 (stereo unspecified)	1.8	0.0%	25.1µM*	-9.1
CC1CCCCN1C(=O)CSc1nnc(-c2ccccc2O)o1 (stereo unspecified)	21.2*	34.4%	0.9%	55.5*
O=C(OCc1nnc(-c2ccccc2)o1)c1ccccc1	29.5*	63.9%	1.2%	89.6*
COc1ccc(C2=CC(c3ccc(OC)c(OC)c3)n3nnnc3N2)c(OC)c1 (stereo unspecified)	-4.2	-11.8%	39.8µM*	-7.2
CCCCCNC(=O)c1ccc2c(c1)ncn2-c1ccc(OC)cc1	6.9	15.7%	0.9%	-7.5
CCn1c(SCC(=O)NCc2ccco2)nnc1C(C)C	8.8	-9.4%	0.0%	32.4
SMILES	Cycloheximide cs	FMDV antiviral	Sm TGR inh	Shiga toxin inh
COc1ccc(Cl)cc1NC(=O)Cn1c(=O)n(Cc2nc(C)no2)c(=O)c2ccccc21	/	-31.3%	6.5%	/
O=C(N/N=C1\CCc2ccccc21)c1ccncc1	46.2*	47.8%	-9.6%	56.0*
NC(=O)C1CCN(C(=O)/C=C/c2ccco2)CC1	-2.3	-10.6%	7.94µM*	12.3
CC(=O)c1cc(NC(=O)c2ccc(C)cc2)c(=O)oc1/C=C/N(C)C	47.9*	0.5%	-13.9%	52.0*
Cc1cccc(/C(N)=N/OC(=O)Cc2cccc3ccccc23)c1	20.5*	9.1%	32.1%	27.7
C(=NN1CCCCCC1)c1cccc2ccccc12	/	44.5%	/	/
Cc1cc2nc(-c3ccc(NC(=O)c4ccc(OCC(C)C)cc4)cc3)oc2cc1C	/	6.1%	-1.6%	/
C[C@@]12C=Cc3occc3[C@H]1CC[C@]13CC(=O)[C@@H](CC[C@H]12)C3	14.9	/	/	1.6
CCOC(=O)c1c(C)[nH]c(C)c1S(=O)(=O)N1CCC(C(=O)Nc2ccc(OCC)cc2)CC1	/	-11.5%	-1.0%	/
O=C(NCCOc1ccccc1Cl)C(=O)c1c[nH]c2ccccc12	11.6	11.8%	-1.1%	33.9
Cc1ccc(S(=O)(=O)CCC(=O)Nc2ccc(OC(F)(F)F)cc2)cc1	/	-9.6%	-10.6%	/
COc1ccc(C(=O)N2CC(=O)Nc3ccc(F)cc3C2c2ccc(F)cc2)c(OC)c1 (stereo unspecified)	/	-22.7%	-1.0%	/
CC(C)(C)c1ccc(-n2ncc3c2CCCC3NC(=O)c2cnccn2)cc1 (stereo unspecified)	30.5*	-13.7%	-19.0%	72.5*
O=C(/C=C/c1ccc2c(c1)OCO2)Nc1cccnc1	35.6*	0.0%	0.6%	90.5*
CCCCC(=O)NNC(=S)NC(=O)c1ccc(C)cc1	22.5	-7.4%	/	49.3*
C=CCNc1ncnc2c1[nH]c1ccccc12	10.2*	?	4.1%	12.9
Cc1nc2c(C(=O)NCc3ccccc3Cl)cnn2c(C)c1Cc1c(F)cccc1Cl	/	7.3%	9.7%	/
Cc1[nH]n(-c2ccccc2)c(=O)c1C=Nc1cccc(F)c1	9.0	18.9%	9.5%	57.1*
Cc1ccc(C)c(OCCCC(=O)N2CCOCC2)c1	27.3*	13.2%	9.8%	44.2*
COc1ccc(NC(=O)c2cccs2)cc1OC	18.8*	41.2%	0.4%	19.2
Cc1ccc(Nc2nnns2)cc1	5.5	1.5%	6.1%	-6.6
O=[N+]([O-])c1ccccc1Nc1nc(-c2cccnc2)cs1	25.7*	0.0%	1.9%	/
COc1ccc(NC(=O)CN2CCC(C(N)=O)(N3CCCCC3)CC2)cc1	-3.5	14.7%	-0.9%	-16.9
CC(N)COC(=O)C(CCCCN)NC(=O)Cc1c(-c2ccc3ccccc3c2)[nH]c2c1ccc1ccccc12 (stereo unspecified)	-6.1	-21.8%	/	14.5
CC(C)(C)OC(=O)N1CCC(c2c(C(=O)NCc3ccco3)cnn2-c2ccccc2Cl)CC1	/	-20.2%	-21.6%	/
SMILES	Cycloheximide cs	FMDV antiviral	Sm TGR inh	Shiga toxin inh
Nc1c(N(Cc2ccco2)C(=O)c2cccc(Cl)c2)c(=O)[nH]c(=O)n1Cc1ccccc1	/	-13.9%	39.8µM*	/
O=C(Nc1cccc(NC(=O)c2ccc(-c3ccc(Br)cc3)o2)c1)c1ccco1	38.3*	-10.4%	-10.8%	92.1*
O=C(CNC(=O)c1ccccn1)N/N=C/c1ccccc1	6.7	7.7%	50.5%	18.5
CC(=O)n1c2c(c3ccccc31)OC(N)=C(C#N)C2c1ccc(C(C)C)cc1 (stereo unspecified)	46.2*	/	0.6%	83.4*
Cc1ccc(NC(=O)c2ccc(Br)cc2)c(C(=O)c2ccccc2)c1	/	10.2%	-0.8%	/
CCOCCCNC(=O)C1CCN(C(=O)c2cc3sccc3n2C)CC1	/	-11.5%	3.2%	/
O=C(NC(=O)c1csnn1)Nc1ccccc1Cl	33.6*	22.2%	-0.3%	21.9
